In PubChem BioAssay AID720517 (National Center for Advancing Translational Sciences (NCATS), 2013) one finds Potency data, which are given here for 23 compounds.

Results filed as inconclusive are left out. Entries that show only a call come without a potency. The source made the active and inactive calls. Calls follow the shape of the dose curve; as a rule, active = well fitted activation curve with a large enough effect; inconclusive = small, poorly fitted or top-dose-only effect; inactive = flat fitted curve, though single readings scatter.

The assay can be described thus: qHTS for Inhibitors of Cell Surface uPA Generation: FP59 Counterscreen for Cherry-picked Compounds. The following applies: FP59 anthrax toxin cytotoxicity counterscreen, cells; series mostly up to 115 µM.
For the compound `CCOc1ccc(-c2n[nH]c(=S)n2Cc2ccccc2)cc1`, the Potency entry was “inactive”.
As for `CCn1c(=O)cc(C(=O)OC)sc1=Nc1ccc(F)c(F)c1`, the Potency result was “inactive”.
The same measure for `O=C(COC(=O)Cn1cnc2ccccc21)NCc1ccc(F)cc1`: “inactive”; for `O=C(NCCc1cn2ccsc2n1)c1cccs1`: “inactive”; for `Cc1nn2c(=O)cc(CSc3nc4ccccc4[nH]3)nc2s1`: “inactive”.
Take `CCOc1ccc(NC(=S)N2CCC(c3ccc(C)cc3)C2)cc1` (stereo not drawn): the Potency result is “inactive”.
The same measure for `CN(CCC#N)C(=S)Nc1ccc(Oc2ccccc2)cc1`: “inactive”; for `CC1(C)CC(=O)C([N+](=O)[O-])=C(NCCCC(=O)O)C1`: “inactive”; for `C[C@H](CO)N1C[C@H](C)[C@H](CN(C)S(=O)(=O)c2cn(C)cn2)Oc2ccc(NC(=O)Nc3ccc(C(F)(F)F)cc3)cc2CC1=O`: “inactive”.
As to `CCc1ccc(N2CC(C(=O)Nc3ccc4c(c3)OCO4)CC2=O)cc1` (stereo not drawn), the Potency result is “inactive”.
`COC(=O)c1cc(CNC(=O)c2ccc(N3CCCC3)c([N+](=O)[O-])c2)ccc1OC`: the Potency result was “inactive”.
For `CCOc1ccc(CCNC(=O)Cc2ccc(NC3=NC4CS(=O)(=O)CC4S3)cc2)cc1OCC` (stereo not drawn), the Potency result is “inactive”.
The same measure for `CCOc1ccc(C(=O)NCCO)cc1`: “inactive”; for `Cc1ccc(S(=O)(=O)N2CCC(C)CC2)cc1`: “inactive”.
Take `Cc1nc(NC(=O)CSc2nnc(C3CC3)n2C)sc1C(=O)N(C)C`: the Potency entry is “inactive”.
For `CCC(=O)Nc1nc(-c2cc([N+](=O)[O-])cs2)cs1`, the Potency result is “inactive”.
On to `CCOCCCn1c(SCC(=O)Nc2cc(OC)ccc2OC)nc2ccccc2c1=O`, for which the Potency entry is “inactive”.
For `COc1ccc(N2CC(C(=O)Nc3nnc(SCCC4OCCO4)s3)CC2=O)cc1` (stereo not drawn), the Potency entry is “inactive”.
In the case of `O=C(NNC(=O)c1ccc2ccccc2c1)Nc1ccc(F)cc1`, the Potency result was “inactive”.
On to `O=C(Nc1ccc(Cl)cc1)Nc1nnc(-c2ccncc2)s1`, for which the Potency entry is “inactive”.
For `CCc1ccc(NCc2nc(-c3ccccc3)no2)cc1`, the Potency entry was “inactive”.
With `CCc1ccc(OCC(=O)N(Cc2cccs2)C2CCS(=O)(=O)C2)cc1` (stereo not drawn), the Potency entry was “inactive”.
With `CCOc1cc(/C=C(\C#N)C(=O)NCc2cccnc2)ccc1O`, the Potency result is “inactive”.
